Changes are numbered by the printed parent chain.
How the values were obtained:
[1] = biological target: T1, SALL4 ZFC4 R900W (HT-SELEX) (Mus musculus, UniProt Q8BX22 870-940, R900W); test: HT-SELEX; high values mean tight binding; details: protein: recombinant; vector His6-GST; dsDNA, one strand shown
T1 sequence: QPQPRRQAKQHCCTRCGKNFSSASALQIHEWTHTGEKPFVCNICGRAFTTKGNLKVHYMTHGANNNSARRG
In short: (§1)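 Library DNA (1.5 µg in cycle one, 200 ng in later cycles) was incubated with 1 µg of purified recombinant mouse SALL4 zinc finger cluster 4, residues 870–940, in 100 µl buffer (10 mM Tris–HCl pH 7.5, 50 mM NaCl, poly(dI-dC), DTT) at room temperature for 10 min. Up to 6 rounds of Ni2+ bead capture, washing, PCR amplification and reselection were run in triplicate. Reads from MiSeq sequencing were scanned for 6-mers. For each canonical k-mer, binding signal is its read fraction as fold change versus the original random library.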

[2] = biological target: T2, SALL4 ZFC4 G921D (HT-SELEX) (Mus musculus, UniProt Q8BX22 870-940, G921D); test: HT-SELEX; high values mean tight binding; details: protein: recombinant; vector His6-GST; dsDNA, one strand shown
T2 sequence: T1 sequence with W31R, G52D
In short: as §1

Sequence | binding signal [1] [fold-change vs cycle 0] | binding signal [2] [fold-change vs cycle 0]
CACAGC | 0.324 ± 0.0122 | 0.442 ± 0.0707
GCTGCC | 0.109 ± 0.0113 | 0.217 ± 0.0947
CGACCG | 0.146 ± 0.0139 | 0.263 ± 0.0799
GCACCA | 0.324 ± 0.0178 | 0.451 ± 0.0674
AGCGCA | 0.18 ± 0.00997 | 0.305 ± 0.097
GCCGCA | 0.0591 ± 0.00535 | 0.149 ± 0.0608

From publication PMC9838217, “Structure of SALL4 zinc finger domain reveals link between AT-rich DNA binding and Okihiro syndrome”
